The source of these data is article PMC5540273 (PLoS ONE, 2017).

The structures appear in SMILES notation. Where two headings read alike, the source gives them in different places.

Among the test systems are TNIK; TNK1; TNK2; TNNI3K; TRKB; TRPM6; TSSK1B; TSSK3.
Common to all, as to details: n = 1
For a further assay, the system named is T1, TRKA.
T1 construct: gene NTRK1

For the next assay, the system named is T2, TRKC.
T2 construct: gene NTRK3

Where [1] appears, read: concentration: 1 μM, replicates: in singlicate.
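Also: KINOMEscan kinase panel screen.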

Take `Cl.Oc1ccc(-c2nc(-c3ccccc3)[nH]c2-c2ccncc2)cc1` [SB-428218]: the “%Inh” value in the assay with TNIK (setting [1]) turned out to be 0%; in the assay with TNK1 (setting [1]) it was 0%; in the assay on TNK2 (setting [1]), 10%; in the assay on TNNI3K (setting [1]), 0%; in the assay on TRKA (setting [1]) it was 0%; with TRKB (setting [1]), 63%. For the same molecule, the “%Inh” value with TRKC (setting [1]) was found to be 64%; in the assay on TRPM6 (setting [1]), 0%; with TSSK1B (setting [1]), 0%; in the assay on TSSK3 (setting [1]), 0%.
Turning to `Cc1cccc(-c2nc(Nc3cccc(C(N)=O)c3)c3ccccc3n2)n1` [GW876019], the “%Inh” value in the assay with TNIK (setting [1]) turned out to be 2%; with TNK1 (setting [1]), 5%; in the assay with TNK2 (setting [1]) it was 15%; with TNNI3K (setting [1]), 0%; in the assay on TRKA (setting [1]), 0%; in the assay on TRKB (setting [1]), 0%. In addition, the “%Inh” value in the assay with TRKC (setting [1]) came to 0%; in the assay with TRPM6 (setting [1]), 0%; with TSSK1B (setting [1]) it was 10%; with TSSK3 (setting [1]) it was 0%.
With `O=C(Nc1n[nH]c2cc(-c3cccc(F)c3F)ccc12)C1CC1` [SB-733894], the “%Inh” value in the assay with TNIK (setting [1]) is 72%; in the assay on TNK1 (setting [1]), 10%; with TNK2 (setting [1]), 2%; with TNNI3K (setting [1]), 0%; in the assay with TRKA (setting [1]) it was 38%; in the assay with TRKB (setting [1]), 11%. Moreover, the “%Inh” value turned out to be 34% in the assay on TRKC (setting [1]), 0% in the assay with TRPM6 (setting [1]), 0% with TSSK1B (setting [1]) and 0% in the assay on TSSK3 (setting [1]).
For the molecule `Cc1ccccc1-n1cnc2c(N)ncnc21` [SKF-97510], the “%Inh” value amounted to 0% in the assay with TNIK (setting [1]); 0% with TNK1 (setting [1]); 7% in the assay with TNK2 (setting [1]); 0% in the assay on TNNI3K (setting [1]); 0% in the assay on TRKA (setting [1]); 0% in the assay on TRKB (setting [1]). For the same molecule, the “%Inh” value is 0% with TRKC (setting [1]), 66% in the assay on TRPM6 (setting [1]), 0% in the assay with TSSK1B (setting [1]) and 0% in the assay on TSSK3 (setting [1]).
Consider `Cc1csc(-c2nc(Nc3ccncc3)c3ccccc3n2)n1` [GW869640], for which the “%Inh” value was 50% in the assay on TNIK (setting [1]); 21% in the assay with TNK1 (setting [1]); 0% with TNK2 (setting [1]); 18% in the assay with TNNI3K (setting [1]); 44% in the assay on TRKA (setting [1]); 12% in the assay on TRKB (setting [1]). For the same molecule, the “%Inh” value in the assay with TRKC (setting [1]) was determined as 22%; with TRPM6 (setting [1]), 44%; in the assay with TSSK1B (setting [1]) it was 0%; with TSSK3 (setting [1]) it was 23%.
As for `Cn1ccc2ncnc(Oc3cccc(C(=O)Nc4ccccc4)c3)c21`, the “%Inh” value in the assay on TNIK (setting [1]) was 16%; in the assay with TNK1 (setting [1]), 3%; with TNK2 (setting [1]) it was 9%; in the assay with TNNI3K (setting [1]), 1%; with TRKA (setting [1]), 21%; in the assay with TRKB (setting [1]), 0%. For the same molecule, the “%Inh” value with TRKC (setting [1]) is 0%; in the assay with TRPM6 (setting [1]), 0%; in the assay on TSSK1B (setting [1]), 9%; in the assay on TSSK3 (setting [1]) it was 0%.
As to `COc1cc(Nc2nccc(N3CCC(NC(=O)Nc4cc(C)ccc4C)C3)n2)cc(OC)c1OC` (stereo not drawn) [GSK1379762], the “%Inh” value came to 0% in the assay with TNIK (setting [1]); 14% in the assay on TNK1 (setting [1]); 15% in the assay with TNK2 (setting [1]); 0% with TNNI3K (setting [1]); 18% in the assay on TRKA (setting [1]); 0% with TRKB (setting [1]). Also, the “%Inh” value is recorded as 20% in the assay on TRKC (setting [1]), 0% with TRPM6 (setting [1]), 7% in the assay on TSSK1B (setting [1]) and 21% in the assay on TSSK3 (setting [1]).
In the case of `CCCc1ccc(S(=O)(=O)NC2CCN(c3ccnc(Nc4ccc(F)cc4)n3)C2)cc1` (stereo not drawn) [GSK1379715], the “%Inh” value came out at 0% in the assay on TNIK (setting [1]); 0% with TNK1 (setting [1]); 26% in the assay on TNK2 (setting [1]); 13% with TNNI3K (setting [1]); 0% in the assay with TRKA (setting [1]); 0% in the assay with TRKB (setting [1]). The “%Inh” value turned out to be 28% with TRKC (setting [1]), 0% in the assay on TRPM6 (setting [1]), 100% in the assay with TSSK1B (setting [1]) and 15% with TSSK3 (setting [1]).
`Cc1cccc(-c2nc(C)cc(Nc3ccncc3)n2)n1` [GSK257997]: the “%Inh” value with TNIK (setting [1]) is on record as 0%; in the assay with TNK1 (setting [1]), 0%; in the assay with TNK2 (setting [1]) it was 28%; in the assay on TNNI3K (setting [1]) it was 0%; in the assay with TRKA (setting [1]), 39%; in the assay with TRKB (setting [1]), 0%. The “%Inh” value with TRKC (setting [1]) is 0%; in the assay on TRPM6 (setting [1]), 24%; in the assay on TSSK1B (setting [1]) it was 3%; in the assay with TSSK3 (setting [1]) it was 17%.
Turning to `COc1ccc(C2=C(Nc3cccc(C(=O)O)c3)C(=O)NC2=O)cc1` [SB-390765], the “%Inh” value in the assay on TNIK (setting [1]) is 0%; in the assay on TNK1 (setting [1]) it was 5%; in the assay with TNK2 (setting [1]), 6%; in the assay with TNNI3K (setting [1]), 0%; in the assay on TRKA (setting [1]), 47%; in the assay on TRKB (setting [1]) it was 0%. Moreover, the “%Inh” value was found to be 22% in the assay with TRKC (setting [1]), 0% with TRPM6 (setting [1]), 8% in the assay on TSSK1B (setting [1]) and 0% in the assay with TSSK3 (setting [1]).
In the case of `O=C(Nc1n[nH]c2nc(-c3nccs3)c(Br)cc12)C1CCCC1` [SB-742609], the “%Inh” value turned out to be 1% in the assay with TNIK (setting [1]); 2% in the assay with TNK1 (setting [1]); 4% in the assay with TNK2 (setting [1]); 6% with TNNI3K (setting [1]); 0% in the assay with TRKA (setting [1]); 59% in the assay on TRKB (setting [1]). Further, the “%Inh” value with TRKC (setting [1]) was 24%; in the assay on TRPM6 (setting [1]) it was 0%; in the assay on TSSK1B (setting [1]) it was 8%; with TSSK3 (setting [1]), 0%.
Consider `COc1ccc(Nc2nccc(NCCNC(=O)Nc3ccccc3F)n2)cc1` [GSK1379901], for which the “%Inh” value in the assay with TNIK (setting [1]) is 0%; with TNK1 (setting [1]), 0%; in the assay on TNK2 (setting [1]) it was 31%; in the assay on TNNI3K (setting [1]), 14%; in the assay on TRKA (setting [1]), 0%; in the assay with TRKB (setting [1]) it was 0%. Moreover, the “%Inh” value in the assay with TRKC (setting [1]) was 18%; with TRPM6 (setting [1]), 11%; with TSSK1B (setting [1]) it was 0%; in the assay on TSSK3 (setting [1]), 7%.
In the case of `COc1ccccc1CNC(=O)c1cc(C(=O)c2ccccc2C)c[nH]1` [GSK364507], the “%Inh” value worked out at 0% in the assay on TNIK (setting [1]); 0% with TNK1 (setting [1]); 17% in the assay on TNK2 (setting [1]); 0% in the assay on TNNI3K (setting [1]); 0% in the assay on TRKA (setting [1]); 24% in the assay with TRKB (setting [1]). Further, the “%Inh” value turned out to be 2% in the assay with TRKC (setting [1]), 21% in the assay on TRPM6 (setting [1]), 16% in the assay with TSSK1B (setting [1]) and 6% with TSSK3 (setting [1]).
Turning to `COc1cc2nccc(Nc3ccc(NC(=O)c4ccc(C)cc4)c(O)c3)c2cc1OC.Cl` [GW440132], the “%Inh” value in the assay with TNIK (setting [1]) turned out to be 0%; in the assay with TNK1 (setting [1]), 26%; in the assay on TNK2 (setting [1]) it was 48%; in the assay with TNNI3K (setting [1]), 4%; in the assay on TRKA (setting [1]) it was 36%; in the assay with TRKB (setting [1]) it was 0%. In addition, the “%Inh” value in the assay on TRKC (setting [1]) came to 0%; in the assay on TRPM6 (setting [1]) it was 5%; in the assay on TSSK1B (setting [1]), 3%; in the assay with TSSK3 (setting [1]), 18%.
`CCn1c(-c2cccnc2O)nc2cnccc21` [SB-736715]: the “%Inh” value amounted to 0% in the assay on TNIK (setting [1]); 8% in the assay on TNK1 (setting [1]); 0% in the assay with TNK2 (setting [1]); 0% in the assay with TNNI3K (setting [1]); 0% with TRKA (setting [1]); 3% in the assay with TRKB (setting [1]). The “%Inh” value in the assay on TRKC (setting [1]), in the assay with TRPM6 (setting [1]), in the assay on TSSK1B (setting [1]) and in the assay with TSSK3 (setting [1]) was 0% throughout.
Consider `COc1ccc2nc(-c3cccc(C)n3)nc(Nc3ccncc3)c2c1` [GSK204919], for which the “%Inh” value came out at 9% in the assay with TNIK (setting [1]); 0% with TNK1 (setting [1]); 15% in the assay on TNK2 (setting [1]); 16% in the assay on TNNI3K (setting [1]); 0% in the assay on TRKA (setting [1]); 0% with TRKB (setting [1]). Also, the “%Inh” value with TRKC (setting [1]) stood at 0%; in the assay on TRPM6 (setting [1]), 0%; in the assay with TSSK1B (setting [1]) it was 0%; with TSSK3 (setting [1]) it was 14%.
With `Cc1ccc(NC(=O)Nc2cccc(C(F)(F)F)c2)cc1` [GSK955403], the “%Inh” value in the assay on TNIK (1 µM) is recorded as 3%; in the assay on TNK1 (1 µM) it was 17%; with TNK2 (1 µM), 2%; in the assay on TNNI3K (1 µM), 0%; in the assay on TRKA (1 µM), 0%; in the assay on TRKB (1 µM), 0%. Further, the “%Inh” value in the assay on TRKC (1 µM) was determined as 0%; in the assay on TRPM6 (1 µM), 0%; in the assay on TSSK1B (1 µM), 0%; in the assay on TSSK3 (1 µM), 8%.
As to `COc1ccc(Nc2nccc(-c3cccc(NC(=O)c4cc5cc(F)ccc5[nH]4)c3)n2)cc1` [GSK1229782], the “%Inh” value in the assay with TNIK (setting [1]) is reported as 84%; with TNK1 (setting [1]), 0%; with TNK2 (setting [1]) it was 16%; with TNNI3K (setting [1]), 0%; with TRKA (setting [1]), 52%; in the assay with TRKB (setting [1]) it was 36%. The “%Inh” value with TRKC (setting [1]) is reported as 47%; in the assay with TRPM6 (setting [1]), 33%; with TSSK1B (setting [1]), 22%; in the assay on TSSK3 (setting [1]), 35%.
